Reference: PubChem BioAssay (Tox21)
Records with an inconclusive call do not appear. A call without a number means that no potency is given here. Values without a mark were called inactive. The source made the active and inactive calls. The call rests on the fitted dose curve.

These compounds were tested against Peroxisome proliferator-activated receptor gamma (Homo sapiens) (UniProt P37231) (assay: qHTS assay to identify small molecule antagonists of the peroxisome proliferator-activated receptor gamma (PPARg) signaling pathway (AID 743191; further: nearly all actives have a fitted effect of over 30% in size)). Settings: HEK293H PPARg-UAS-bla, beta-lactamase ratio, antagonist, 17 h; series mostly up to 62.6 µM.
Peroxisome proliferator-activated receptor gamma (Homo sapiens), sequence (P37231 whole entry, looked up): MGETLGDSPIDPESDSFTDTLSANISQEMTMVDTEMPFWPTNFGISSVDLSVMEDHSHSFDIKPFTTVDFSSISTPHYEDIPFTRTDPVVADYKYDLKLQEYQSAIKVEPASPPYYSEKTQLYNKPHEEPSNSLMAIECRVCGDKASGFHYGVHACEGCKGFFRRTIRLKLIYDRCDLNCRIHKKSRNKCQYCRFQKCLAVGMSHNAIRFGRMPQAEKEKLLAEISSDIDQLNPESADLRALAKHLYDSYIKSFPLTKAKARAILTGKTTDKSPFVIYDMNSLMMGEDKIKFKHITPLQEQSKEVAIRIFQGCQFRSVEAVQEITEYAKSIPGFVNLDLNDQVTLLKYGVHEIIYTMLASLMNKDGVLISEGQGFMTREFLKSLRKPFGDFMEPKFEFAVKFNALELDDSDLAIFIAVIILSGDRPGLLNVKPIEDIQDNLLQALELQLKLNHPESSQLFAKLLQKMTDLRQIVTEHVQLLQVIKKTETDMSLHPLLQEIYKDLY
From the text: U.S. Tox21 Program National Center for Advancing Translational Sciences [NCATS] NIH Chemical Genomics Center [NCGC] U.S. Environmental Protection Agency [EPA] National Institutes of Environmental Health Sciences [NIEHS] National Toxicology Program [NTP] U.S. Food and Drug Administration [FDA] Tox21 Assay Overview: The peroxisome proliferator-activated receptors (PPARs) are lipid-activated transcription factors of the nuclear receptor superfamily with three distinct subtypes namely PPAR alpha, PPAR delta (also called PPAR beta) and PPAR gamma (PPARg). All these subtypes heterodimerize with Retinoid X receptor (RXR) and these heterodimers regulate transcription of various genes. PPAR-gamma receptor (glitazone receptor) is involved in the regulation of glucose and lipid metabolism. To identify the compounds that inhibit PPAR-gamma signaling, GeneBLAzer PPAR gamma UAS-bla HEK293H cell line (Invitrogen, Carlsbad, CA, USA) containing a beta-lactamase reporter gene under control of an Upstream Activator Sequence (UAS) was used to screen the Tox21 compound library.
Tox21 Assay Protocol Summary: PPARg-bla cells were dispensed at 3000 cells/6uL/well in 1536-well black wall/clear bottom plates using a Multidrop Combi (Thermo Fisher Scientific, Waltham, MA) dispenser. After the assay plates were incubated at 37C and 5% CO2 for 5 h, 23 nL of compounds dissolved in DMSO, positive controls or DMSO only was transferred to the assay plate by a Pintool station (Kalypsys, San Diego, CA). The assay plates were incubated at 37C for 17 h. After 1 uL of LiveBLAzerTM B/G FRET substrate was added using a Bioraptr Flying Reagent Dispenser (FRD) workstation (Beckman Coulter, Indianapolis, IN, USA), the plates were incubated at room temperature for 1 h, and fluorescence intensity was measured by an Envision plate reader (PerkinElmer, Shelton, CT).
Potency means the concentration at half of the fitted maximal effect.

Row | Structure (SMILES) | Potency | ratio activity, negative = inhibition
1 | CN=C(N)NC(=O)Nc1c(C)cccc1C | inactive | 
2 | CCCCCCCC(=O)Oc1c(Br)cc(C#N)cc1Br | 34.5 µM (active) | 
3 | CNCc1ccc(NC(=O)c2c[nH]c3c2C(=O)CCC3)cc1 | inactive | 
4 | Nc1nc2ccc(OC(F)(F)F)cc2s1 | inactive | 
5 | Cc1c(C2(c3cc(Br)c(O)c(Br)c3C)OS(=O)(=O)c3ccccc32)cc(Br)c(O)c1Br | inactive | 
6 | NC(=O)CCCCC(N)=O | inactive | 
7 | CCCCCCCCCCCCCCN(C)C | inactive | 
8 | Cc1ccc(S(=O)(=O)NC(=O)NC2CCCCC2)cc1 | inactive | 
9 | O=C(O)CN1C(=O)c2cccc3cccc(c23)C1=O | inactive | 
10 | CCOC(=O)Oc1ccc(CCNC(=O)[C@H](CCSC)NC(C)=O)cc1OC(=O)OCC | inactive | 
11 | CC1CCCC(=O)C1=O (stereo not given) | inactive | 
12 | CCOCCC(=O)OCC | inactive | 
13 | COc1ccc(/C=C/C(=O)c2ccc(OC)cc2OC)cc1 | 9.44 µM (active) | 
14 | CCc1ccc(C)cc1 | inactive | 
15 | C=Cc1ccc(OC(C)=O)cc1 | inactive | 
16 | CCC(CO)(CO)CO | inactive | 
17 | Cc1oc(=O)oc1COC(=O)[C@@H]1N2C(=O)[C@@H](NC(=O)[C@H](N)c3ccccc3)[C@H]2SC1(C)C | inactive | 
18 | COc1cc(NC(C)CCCN)c2ncccc2c1 (stereo not given) | inactive | 
19 | COC(=O)c1sccc1S(N)(=O)=O | inactive | 
20 | O=C1[C@@H]2[C@H]3CC[C@H](C3)[C@@H]2C(=O)N1CCCCN1CCN(c2ncccn2)CC1 | inactive | 

Row | Structure (SMILES) | Potency | ratio activity, negative = inhibition
21 | CCC(CO)(CO)[N+](=O)[O-] | inactive | 
22 | CC(C)(C)CCCCCCOC(=O)c1ccccc1C(=O)OCCCCCCC(C)(C)C | inactive | 
23 | C=CC(=O)NC(C)C | inactive | 
24 | C1CCCCC1 | inactive | 
25 | CCN(Cc1cccc(S(=O)(=O)O)c1)c1ccc(C(=C2C=CC(=[N+](CC)Cc3cccc(S(=O)(=O)O)c3)C=C2)c2ccc(O)cc2S(=O)(=O)[O-])cc1 | inactive | 
26 | O=C1NC(=O)c2cccc3cccc1c23 | inactive | 
27 | O=C(/C=C/c1ccc([N+](=O)[O-])cc1)c1ccccc1 | inactive | 
28 | CC(CCc1ccc(O)cc1)NCCc1ccc(O)c(O)c1 (stereo not given) | inactive | 
29 | O=C(O)CCC(=O)c1ccc(-c2ccccc2)cc1 | inactive | 
30 | COc1ccc(C2C(=O)c3ccccc3C2=O)cc1 | inactive | 
31 | CC(C)c1ccc(C#N)cc1 | inactive | 
32 | O=C(O)c1ccc(O)cc1O | inactive | 
33 | Cc1cccc(C)c1NC(=O)c1cc(S(N)(=O)=O)c(Cl)cc1O | inactive | 
34 | CN1C(CSCC(F)(F)F)Nc2cc(Cl)c(S(N)(=O)=O)cc2S1(=O)=O (stereo not given) | inactive | 
35 | C1=CCC2CC=CC2C1 (stereo not given) | inactive | 
36 | Oc1cccc2[nH]ccc12 | inactive | 
37 | CCC(Cl)CC(Cl)C(Cl)C(Cl)C(Cl)C(C)Cl (stereo not given) |  | -28.9% [at 13.2 µM]
38 | Cc1ccc(N(CCO)CCO)cc1 | inactive | 
39 | CC(C)(O)CCc1ccccc1 | inactive | 
40 | O=C1c2ccccc2C(=O)c2c(O)ccc(O)c21 | inactive | 
